SNCA expr inhib – Primary qHTS assay for inhibitors of alpha-synuclein gene (SNCA) expression; Potency, µM (doses to about 57.2 µM), actives largely listed as inhibitors; AID 1671194, 2021; hit rate 0.17% among 140,000; HEK-293 SNCA-luciferase knock-in, luminescence, 24 h; note: nearly all actives have a fitted effect of over 45% in size
KDM5B inhibitor – Primary screen for KDM5B Histone Demethylases FDH-coupled qHTS | Lysine-specific demethylase 5B (Homo sapiens), Q9UGL1 | KDM5B demethylase, FDH-coupled NADH fluorescence (FDH is formaldehyde dehydrogenase) | Potency, µM (doses to about 57.7 µM), most hits filed as inhibitors | hit rate 2.6% among 220,000 | AID 1347165, 2019; note: nearly all actives have a fitted effect of over 70% in size
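KDM5BΔAP (200 nM final) in 50 mM HEPES pH 7.5, 0.01% Tween-20 was preincubated 10 min at RT with compound over a concentration range. Substrate mix (H3K4me3 12.5 µM, α-KG 25 µM, Fe²⁺, ascorbate, NAD⁺, FDH) was added, and NADH fluorescence change over 30 min gave dose-response curves.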
IP6K1 inhibitor – Primary qHTS assay for small molecule inhibitors of Inositol hexaphosphate kinase 1 (IP6K1) | Inositol hexakisphosphate kinase 1 (Homo sapiens), Q92551 | IP6K1 kinase, ADP-Glo luminescence, 2 h; hits give low values | activity change, % (series mostly up to about 58 µM) | hit rate 0.81% among 140,000 | AID 1645851, 2021; in the data active = activity change below about -25%
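ADP-Glo luminescence measures ADP made by human IP6K1 during a 2 h RT reaction with ATP/IP6 (mix at 1.3 mM/130 uM); top library doses 57.5 and 19.1 uM final.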
SNCA viab count – GF-AFC viability counterscreen for inhibitors of alpha-synuclein gene (SNCA) expression | HEK-293-SNCA-luc viability, GF-AFC fluorescence, 24 h | Potency, µM (titrated, usually from 57.1 µM), usual class: cytotoxic | hit rate 0.12% among 150,000 | AID 1671193, 2021; note: nearly all actives have a fitted effect of over 30% in size
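Cytotoxicity counterscreen: after 24 h compound treatment of genome-edited SNCA-luciferase HEK-293 cells, live-cell protease substrate GF-AFC read by fluorescence after 30 min; activity scaled between DMSO (0%) and medium-only (-100%), curves Hill-fitted.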
Of the large screens only hits and unclear results are named; the others gave an inactive call; ! = not confirmed by another sample. Shown are actives, neighbours in structure and some others; about 2.9% of the full set was active somewhere. Unless noted, calls come from the whole dose curve; as a rule, active = well fitted curve in the direction sought with a large enough effect; inconclusive = small, poorly fitted or top-dose-only effect, or another doubt; inactive = no such curve, though single readings can be large; an effect the other way counts as inactive or inconclusive.

CCc1nn(CC(=O)NCCCc2ccccc2)c(=O)c2cc3ccccc3n12	SNCA expr inhib 28µM
CC1(C(=O)N2CCN(c3ccccn3)CC2)CCCCC(=O)N1 (centres undefined)	KDM5B inhibitor 18µM
CNc1ccnc(N2CCC(N3CCCC(C(=O)N4CCCC4)C3)CC2)n1 (centres undefined)	KDM5B inhibitor inconclusive
O=C1[C@H]2CN(Cc3ccc(F)cc3)C[C@H]2C(=O)N1CCN1CCc2ccccc2C1	KDM5B inhibitor inconclusive
COc1cccc(-c2cc(-c3cccs3)nc3c(C)noc23)c1	KDM5B inhibitor inconclusive
CCOC(=O)c1sc2nc(CC(=O)OC)nc(Nc3ccc(C(F)(F)F)cc3)c2c1C	none (no result: SNCA expr inhib, IP6K1 inhibitor, SNCA viab count)
CCCS(=O)(=O)N1CC[C@@H]2C(=O)NCCCCCCN(Cc3ccncc3)[C@@H]2C1	none
COCC(C)NS(=O)(=O)c1cc(C)ccc1C (centres undefined)	none (no result: SNCA expr inhib, IP6K1 inhibitor, SNCA viab count)
C=CCCC(CN1CCOCC1)Oc1nccc(N(C)CC)n1 (centres undefined)	SNCA expr inhib inconclusive
CCCn1cc(-c2ccnc(NCc3c(F)ccc(C)c3F)n2)c(C)n1	KDM5B inhibitor inconclusive
COc1cccc(-c2cc(-c3ccccc3)nc3c(C)noc23)c1	KDM5B inhibitor 32µM
Cc1nc(C2CC(NC(=O)c3cnc(N)nc3C(F)(F)F)C2)cc(=O)[nH]1 (centres undefined)	KDM5B inhibitor 28µM
O=C(NCc1ccc(Cl)nc1)c1cc2cccnn2n1	KDM5B inhibitor 35.5µM
CC(C)C(=O)N1Cc2ccccc2CC2(CCCN(CC3CCNC3)C2)C1 (centres undefined)	KDM5B inhibitor 35µM
O=C1Cc2c(-c3ccc4ccccc4c3)n[nH]c2CN1Cc1ccccn1	KDM5B inhibitor inconclusive
CN(Cc1cccnc1)C(=O)CCC[C@H]1NC[C@@H]2C[C@H]1CN(Cc1ccccc1)C2	KDM5B inhibitor inconclusive
Cc1cc2cc(-c3c(C)noc3C)nc(-c3cccc([S+](C)(=O)[O-])c3)c2o1	KDM5B inhibitor 32µM
COc1ccc(-c2nccc3c(=O)cc(N4CCN(C)CC4)oc23)cc1OC	none
COc1ccc(-c2nc(-c3c(C)noc3C)cc3c2cc(C)n3C)cn1	KDM5B inhibitor 35µM
O=C(c1ccc2nc(-c3ccccc3)cn2c1)N1CCOC(C(F)(F)F)C1 (centres undefined)	KDM5B inhibitor 32µM
Cc1c(NC(=O)Cn2cnc3c2c(=O)n(C)c(=O)n3C)cccc1[N+](=O)[O-]	none (no result: SNCA expr inhib, IP6K1 inhibitor, SNCA viab count)
CO[C@H]1[C@H](NC(=O)c2cc(=O)[nH]c(=O)[nH]2)c2ccccc2C12CCNCC2	none
COCCNC(=O)c1nc(-c2ccccc2OC)c2ccccn12	none
Cc1noc(C)c1-c1cc2cc(CN(C)C)oc2c(Nc2cccc([S+](C)(=O)[O-])c2)n1	KDM5B inhibitor 32µM
Cc1ccc(-c2ccc3nnc(CNC(=O)c4cccc(C#N)c4)n3n2)cc1	KDM5B inhibitor 11µM
Cn1ncc2c(C(=O)NCC3CC3)cc(-c3cccnc3)nc21	KDM5B inhibitor 100µM
O=C(c1csc(Nc2ccc(Cl)c(Cl)c2)n1)N1CCc2ccccc2C1	none (no result: SNCA expr inhib, IP6K1 inhibitor, SNCA viab count)
Cn1cc(-c2cnc(Nc3cccc(C(F)(F)F)c3)c3c2CCO3)cn1	KDM5B inhibitor 35µM
COc1cccc(-c2noc(-c3cc4cc(Br)ccc4oc3=O)n2)c1OC	none (no result: SNCA expr inhib, IP6K1 inhibitor, SNCA viab count)
Cc1nn(CC(=O)NCCN2CCCCCC2)c(=O)c2nc(-c3ccccc3)sc12	KDM5B inhibitor 20µM
Cc1cccc(C(=O)N2CCC3(CC2)OCC(C(=O)N2CCOCC2)N3C(=O)c2ccc(F)cc2)c1 (centres undefined)	none
CCN(Cc1ccc(C)o1)C(=O)c1ccc2nc(-c3ccc(F)cc3)cn2c1	KDM5B inhibitor 28µM
CNC(=O)c1cc(-c2ccc(F)cc2OC)cc2c1OCCN2Cc1cccnc1	KDM5B inhibitor 40µM
O=C(c1cc(F)cc(F)c1)N1CCC(Oc2ncccc2C(=O)N2CCCCC2)C1 (centres undefined)	none
COc1ccc(-c2cc(C(=O)NC3CC3)c3c(C4CCNC4)noc3n2)cc1 (centres undefined)	KDM5B inhibitor 79.4µM
O=C(O)c1ccc2c(c1)n(Cc1cccc(F)c1)c(=O)c1ccnn12	KDM5B inhibitor 28.2µM
CCCN(C)c1nccnc1OC1CCN(C(=O)c2ccccc2OC)C1 (centres undefined)	KDM5B inhibitor 28µM
COCCNC(=O)c1ccc2nccn2c1	KDM5B inhibitor 35.5µM
COc1ccc(-c2nc3c(c(=O)[nH]2)CCN(C(=O)COc2ccccc2C)C3)cc1	KDM5B inhibitor 25µM
CN(C(=O)c1ccc(-c2nnc3ccc(NC(=O)C4CCC4)cn23)cc1)C1CCCCC1	KDM5B inhibitor inconclusive
CCOC(=O)c1ccc2c(c1)[C@@H]1C=CC[C@@H]1[C@H](c1cccc(OC)c1OC)N2	KDM5B inhibitor inconclusive
CN1CCN(C[C@@H]2CN(C(=O)c3ccc4ccccc4c3)C[C@@H]2CO)CC1	none
O=C(NCc1ccnc2[nH]ccc12)c1cccc(Br)c1	KDM5B inhibitor 32µM
O=C1NC2(CCCN(Cc3ccccc3C(F)(F)F)C2)COc2ccccc21 (centres undefined)	KDM5B inhibitor 35µM
c1ccc(-c2nc3ccncc3[nH]2)nc1	KDM5B inhibitor 126µM!
CCc1cnn2c(NCc3ccc[n+]([O-])c3)cc(N3CCCC[C@@H]3CCO)nc12	SNCA expr inhib 0.061µM, SNCA viab count inconclusive (no result: KDM5B inhibitor, IP6K1 inhibitor)
CC(=O)c1ccc(OCc2ccccc2)cc1	none (no result: SNCA expr inhib, IP6K1 inhibitor, SNCA viab count)
CN(C)C[C@@H]1CN(c2ncccn2)C[C@H]1NC(=O)c1cnccn1	KDM5B inhibitor 25.1µM
O=C(NCc1cccs1)C1CCc2sc(C(=O)N3CCCCCC3)cc2C1 (centres undefined)	none
CCc1ccc(N2CC(c3noc(-c4ccc5ncccc5c4)n3)CC2=O)cc1 (centres undefined)	KDM5B inhibitor 32µM
O=S(=O)(NCC1Cn2cccc2CN1Cc1ccccc1)c1ccccc1 (centres undefined)	none (no result: KDM5B inhibitor)
CSCc1ccc(C(=O)NCc2coc(-c3cccs3)n2)cc1	none (no result: SNCA expr inhib, IP6K1 inhibitor, SNCA viab count)
Cc1ccccc1C(=O)N1CCC2(CC1)NC(=O)N(c1cccc(F)c1)N2	none
COc1ccc(F)cc1Nc1cnc2ccc(N(C)Cc3cccnc3)nn12	SNCA expr inhib inconclusive, KDM5B inhibitor 31.6µM, SNCA viab count inconclusive
c1ccc(CCN2CCNc3cc(NCc4cccnc4)ncc3C2)cc1	KDM5B inhibitor 35.5µM
COc1ncc(-c2ccc3ncn(-c4ccc(F)cc4F)c(=O)c3n2)cn1	KDM5B inhibitor 39.8µM
COCCN(Cc1ccccn1)Cc1cc(=O)c2cc(C)cc(C)c2[nH]1	KDM5B inhibitor 28µM
CCCNC(=O)N1CC[C@@H](CC(=O)O)[C@@H](CC2=NCCc3ccc(OC)cc32)C1	KDM5B inhibitor 40µM
